The whole screen tested about 340,000 compounds, of which about 6,900 (2%) were called active. Many of the other results were omitted from the sample, so actives are more common in it than they were. A number with no mark means an inactive call. No stated cut-off is given here; in the data, active means inhibition above about 30%; inactive means below that, where a call was filed.

Chain of D(2) dopamine receptor (Homo sapiens) (P14416 whole entry, looked up): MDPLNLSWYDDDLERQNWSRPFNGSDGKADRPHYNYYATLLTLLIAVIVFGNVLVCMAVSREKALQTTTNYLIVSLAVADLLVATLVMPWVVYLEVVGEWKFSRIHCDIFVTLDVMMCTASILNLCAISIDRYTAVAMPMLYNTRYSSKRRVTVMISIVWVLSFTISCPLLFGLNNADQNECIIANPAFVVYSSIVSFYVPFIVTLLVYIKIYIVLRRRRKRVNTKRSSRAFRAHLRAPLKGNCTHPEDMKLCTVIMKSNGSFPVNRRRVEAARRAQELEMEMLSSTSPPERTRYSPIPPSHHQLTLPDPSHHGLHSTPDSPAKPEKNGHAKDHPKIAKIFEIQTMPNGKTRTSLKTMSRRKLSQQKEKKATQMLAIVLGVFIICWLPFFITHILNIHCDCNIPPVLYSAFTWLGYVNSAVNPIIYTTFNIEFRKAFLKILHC

For this assay, the target named is D(2) dopamine receptor (Homo sapiens) (UniProt P14416). Briefly: HTS Assay for Allosteric Antagonists of the Human D2 Dopamine Receptor: Primary Screen for Antagonists. Further: 0% is about no effect. Particulars: HEK293 TREx D2 cells, calcium flux, dopamine EC80; at 10 µM; hits give high values. The method in brief:
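Cells plated overnight at 30 C with tetracycline; no-wash calcium dye, 30–90 min RT; 10 s baseline; compound pinned; 180 s read; EC80 dopamine added; another 180 s read.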
Regarding `CCOc1ncccc1C(=O)Nc1ccc(S(=O)(=O)Nc2nc(C)cc(C)n2)cc1`, the inhibition (commonly the relative decrease from the control value, in per cent) is -33.5%.

For `CCOC(=O)CCCN1CC(O)=C(c2nc3ccccc3s2)C1=N`, the inhibition is 15.9%.

On to `COC(=O)[C@]1(C)CCC[C@@]2(C)C3CC[C@]4(OC(C)=O)C[C@@]3(CCC21)CC4=NO` (stereo partly drawn), for which the inhibition was 2.69%.

Take `Cc1cccc(NC(=O)C2CCCN(C(=O)NCc3ccccc3)C2)c1C` (stereo not drawn): the inhibition is -14.3%.

For the compound `COC(=O)c1cccc(NC(=O)c2cccc(N3C(=O)CCC3=O)c2)c1`, the inhibition was 0.805%.

As to `O=C(C1Cc2ccccc2CN1C(=O)c1ccco1)N1CCN(c2ccccc2)CC1` (stereo not drawn), the inhibition was -4.55%.

In the case of `NS(=O)(=O)c1ccc(NC(=O)COC(=O)CCc2c[nH]c3ccccc23)cc1`, the inhibition was 2.49%.

For `Cc1ccc2cc(CCNC(=O)c3ccc4c(c3)OCO4)c(=O)[nH]c2c1`, the inhibition was -22%.

With `Cn1c(CC(=O)NNC(=O)c2ccccc2F)nc2ccccc21`, the inhibition was -9.97%.

Consider `CC(=O)Nc1cccc(/C(C)=N/NC(=O)c2c(-c3ccccc3Cl)noc2C)c1`, for which the inhibition was -13%.

Take `C/C(=N\NC(=O)CC(C)C)c1c(C(F)(F)F)[nH]n(-c2nc3ccccc3s2)c1=O`: the inhibition was -4.59%.

On to `C#CCOCCOCCOCCNc1nc(N2CCN(C(=O)[C@H](CCCCN)n3cc(CCC(=O)O)nn3)CC2)nc(N2CCN(C(=O)[C@H](CCCCN)n3cc(CC(C)O)nn3)CC2)n1` (stereo partly drawn), for which the inhibition was -5%.

As for `COc1ccccc1CNC(=O)COC(=O)CNS(=O)(=O)c1ccc(NC(C)=O)cc1`, the inhibition is 4.15%.

As for `CC1CC1C(=O)OCC(=O)Nc1cccc(F)c1` (stereo not drawn), the inhibition was 17.3%.

Turning to `CCOc1ccc(NC(=O)Nc2ccc(N(C)C(C)=O)cc2)cc1`, the inhibition was 31.6% (active).

As for `Cc1ccc2[nH]c(=O)c(CN3CCCCC3)c(-c3ccccc3)c2c1`, the inhibition is -4.98%.

Regarding `CCN(c1ccccc1)S(=O)(=O)c1cccc(C(=O)NCc2ccccc2CN2CCOCC2)c1`, the inhibition was -43%.

For the compound `Nn1c(SCC(=O)NC2CCCC2)nnc1-c1ccccc1F`, the inhibition was -13.5%.

As to `CCOc1ccc(CC(=O)NC2CCN(Cc3ccccc3)CC2)cc1`, the inhibition was 7.65%.

For the compound `Cc1cc(C)cc(C(=O)N2CCN=C2SCc2ccc([N+](=O)[O-])cc2)c1`, the inhibition is -7.25%.

With `COc1ccc(/C=C(\NC(=O)c2ccc(OC)c(OC)c2)C(=O)NCCc2c[nH]c3ccccc23)cc1`, the inhibition is -6.61%.

In the case of `Cc1cc(S(=O)(=O)NC2CCCCC2)ccc1OCC(=O)NCc1cccnc1`, the inhibition is -3.46%.

As to `COc1ccc(-c2c(-c3cc(OC)cc(OC)c3)n(C)c3ccc(-c4ccn[nH]4)cc23)cc1`, the inhibition is -12.7%.

For `COc1ccccc1N1CCN(C(=O)c2ccc(Cl)c(S(=O)(=O)N3CCCC3)c2)CC1`, the inhibition is -0.604%.

As for `Cc1ccn2c(=O)nc(SCC(=O)NCc3ccc(F)cc3)nc2c1`, the inhibition was 17.8%.

On to `COc1cccc(C2=CC(=O)C[C@H](c3ccc(OC)c(OC)c3)C2)c1`, for which the inhibition was 9.37%.

Turning to `CN(C(=O)COC(=O)c1cc(=O)[nH]c2ccccc12)C1CCCCC1`, the inhibition is 6.97%.

With `COc1cccc(N2CC(NS(=O)(=O)c3ccc(Cl)cc3)CC2=O)c1` (stereo not drawn), the inhibition was 12%.

For the compound `CC(C)[C@@H](NC(=O)OC(C)(C)C)C(=O)NCC1CCC(C(=O)N[C@@H](Cc2ccccc2)C(=O)O)CC1` (stereo partly drawn), the inhibition is 31.8% (active).

For `Cc1cc(-c2nnc(CCC(=O)NC(c3ccccc3)c3ccccc3)o2)no1`, the inhibition is 4.61%.

With `c1ccc2cc3[nH]c(CN4CCCCC4)nc3cc2c1`, the inhibition was 58.4% (active).

As to `CCN1CCN(C(=O)c2ccccc2N(C)S(=O)(=O)c2ccc(C)cc2)CC1`, the inhibition was 40.9% (active).

Turning to `O=C(COc1ccc([N+](=O)[O-])cc1)Nc1cccc(C(=O)Nc2ccccc2C(=O)O)c1`, the inhibition is 52% (active).

With `CC(C)CN(C(=O)CSc1nncn1C)C1CCS(=O)(=O)C1` (stereo not drawn), the inhibition is -28.1%.

On to `Cc1ccc(S(=O)(=O)N2CCN(c3ccccc3)CC2)cc1C`, for which the inhibition is 26.6%.

`CCOC(=O)CN(Cc1ccc(OC)c(OC)c1)S(=O)(=O)c1ccc(OC)cc1`: the inhibition is -14%.

As for `CCOC(=O)C1CCCN(C(=O)COc2ccc(N(C)S(=O)(=O)c3ccc(C)cc3)cc2)C1` (stereo not drawn), the inhibition is 15.8%.

In the case of `N#Cc1ccc(CN2CCN(CC(=O)Nc3ccccc3C(=O)NC3CC3)CC2)cc1`, the inhibition is 4.29%.

Consider `Clc1ccccc1CSc1nnc(-c2ccco2)c(-c2ccco2)n1`, for which the inhibition is 34.6% (active).

Regarding `Brc1ccccc1CN1CCC(Cc2ccccc2)CC1`, the inhibition was 17.7%.

For the compound `CCCCOC(=O)c1[nH]c(C)c(C(=O)OC)c1C`, the inhibition was -12.8%.

Regarding `CCCC(NCC(=O)Nc1ccccc1C(=O)NC1CC1)c1ccccc1` (stereo not drawn), the inhibition was -15.9%.

`CCn1c(COc2ccccc2)nnc1SCC(=O)NCc1ccco1`: the inhibition was -10.2%.

As to `O=C(COC(=O)Cc1ccc(Br)cc1)Nc1ccc(N2CCOCC2)cc1`, the inhibition is 22.4%.

In the case of `COc1ccc(NC(=O)CN(C)C(=O)c2cccc(S(=O)(=O)N3CCN(c4ccccc4)CC3)c2)cc1`, the inhibition was -9.07%.

In the case of `CC(=O)N(C)c1ccc(NC(=O)Nc2cccc3ccccc23)cc1`, the inhibition is 11.1%.

Take `CN1CCC(N(C)S(=O)(=O)c2ccc(NC(=O)c3cccc(C#N)c3)cc2)CC1`: the inhibition is -21.6%.

Turning to `O=C(CCNC(=O)c1ccc(Br)cc1)NCCCc1ccccc1`, the inhibition was 34.2% (active).

Regarding `CC1CCCN(C(=O)c2cc(-c3ccco3)nc3ccccc23)C1` (stereo not drawn), the inhibition was -3.9%.

`Cc1cc(OCCN2CCCC2)ccc1C(C)C`: the inhibition is -8.05%.

In the case of `Cc1ccc(NC(=O)CCC(=O)N2CCC(c3ccccc3)=N2)cc1S(=O)(=O)N1CCCCC1`, the inhibition is -6.66%.

As to `CC(C)N(C(=O)CN1CCN(S(=O)(=O)c2ccc(Br)s2)CC1)C(C)C`, the inhibition was -1.58%.

As for `CC(C)c1ccc(S(=O)(=O)N2CCN(C(C)C(=O)NC3CCCC3)CC2)cc1` (stereo not drawn), the inhibition is -16.2%.

For `CCOC(=O)Cc1csc(SCC(=O)Nc2ccc(C)cc2F)n1`, the inhibition was 0.767%.

For `O=C(O[C@H]1[C@H](Cc2ccccc2)NS(=O)(=O)[C@H]2C[C@@H]3C=C[C@]12O3)c1ccc([N+](=O)[O-])cc1`, the inhibition was 19.3%.

For `Cc1cccc2c1N(CC(=O)OC(C)C)C(=O)C2=O`, the inhibition was 0.945%.

In the case of `N=C1C(c2nc3ccccc3s2)=C(O)CN1NC(=O)c1ccc([N+](=O)[O-])cc1`, the inhibition was 42.3% (active).

For `CSCC(=O)N1CCCC(C(=O)c2cc(F)ccc2F)C1` (stereo not drawn), the inhibition was -7.86%.

As to `O=C(Nc1cccc(NC(=O)c2ccccc2[N+](=O)[O-])c1)c1ccccc1Cl`, the inhibition was 3.86%.

In the case of `O=C(Nc1ccncc1)c1ccc([N+](=O)[O-])cc1Cl`, the inhibition was 0.87%.

With `CC(C)c1csc(CN2CCC(CO)(Cc3ccccc3)CC2)n1`, the inhibition is 0.256%.

Turning to `c1nc(COc2nsnc2N2CCOCC2)cs1`, the inhibition is 36.2% (active).

In the case of `CCN1CCCC1CNc1ncnc2c1[nH]c1ccc(F)cc12` (stereo not drawn), the inhibition is 39.5% (active).

In the case of `O=C(CN1CCCCCC1)Nc1ccc(S(=O)(=O)N2CCCCC2)cc1`, the inhibition was -6.5%.

Consider `CCN1CCN(C(=O)Cn2nc(C)n3c(cc4c(OC)cccc43)c2=O)CC1`, for which the inhibition is 35.3% (active).

Turning to `COc1cccc(C(=O)N2CCCC(CCC(=O)NCc3ccc(F)c(F)c3)C2)c1` (stereo not drawn), the inhibition was 34.4% (active).

`CC1CN(C(=O)CCC(=O)NCc2cccnc2)c2ccccc2O1` (stereo not drawn): the inhibition was 35.5% (active).

As for `Cc1cc(C)n2nc(C(=O)OCC(=O)N(C)CC(=O)Nc3ccc(F)cc3)nc2n1`, the inhibition is 7.08%.

Take `CSCCC(NC(=O)c1ccccc1)C(=O)N1CCCCCCC1` (stereo not drawn): the inhibition was -18.4%.

Take `O=S(=O)(c1ccc(OCC(O)CN2CCN(c3ccccc3Cl)CC2)cc1)N1CCOCC1` (stereo not drawn): the inhibition was -9.57%.

As for `Cc1ccccc1C(OCC(O)CN1CCCCC1CCO)c1ccccc1` (stereo not drawn), the inhibition is -4.51%.

In the case of `O=C(NCCN1CCN(Cc2ccccc2)CC1)c1cc2c(=O)[nH]c3ccccc3c2s1`, the inhibition is -24.6%.

Consider `CC(C)C(=O)Nc1cccc(NC(=O)c2ccc([N+](=O)[O-])cc2Cl)c1`, for which the inhibition was 39.3% (active).

Turning to `CCCC(=O)OCC(=O)Nc1cc(Cl)ccc1[N+](=O)[O-]`, the inhibition is -3.56%.

Turning to `Cc1ccc(S(=O)(=O)N(C)CC(=O)OCC(=O)Nc2ccccc2)cc1`, the inhibition was -5.35%.

For `O=C(CCC(=O)c1cccs1)NC1CCCCCC1`, the inhibition is -3.48%.

As to `Cc1ccc(C(CC(=O)O)NC(=O)c2ccc(S(=O)(=O)N3CCCC3)cc2)cc1` (stereo not drawn), the inhibition was 8.12%.

Take `COC(=O)[C@@H](NC(=O)Nc1cc(Cl)ccc1C)C(C)C`: the inhibition was 18.4%.

As to `Cc1ccccc1Nc1nc(N)nc(COC(=O)CCC(=O)c2ccc(F)cc2)n1`, the inhibition was 2.44%.

Take `Cc1ccc(CN2CCN(/N=C/c3ccco3)CC2)c(C)c1`: the inhibition is -9.84%.

Consider `CCN(CC)CCNC(=O)c1cc(S(C)(=O)=O)ccc1OC`, for which the inhibition was 99% (active).

For the compound `Cc1[nH]c2ccccc2c1/C=N/NC(=O)CNC(=O)c1ccc2c(c1)OCO2`, the inhibition was -12.8%.

For the compound `COc1ccc(NC(=O)NC2CC3CCCC(C2)N3Cc2ccccc2)cc1` (stereo not drawn), the inhibition is 46% (active).

With `COc1cccc(CNC(=O)CCC2CCCN(C(=O)c3ccc(F)c(Cl)c3)C2)c1` (stereo not drawn), the inhibition is 7.84%.

As to `COc1ccc(NC(=O)C(=O)NCC(c2ccco2)N2CCc3ccccc3C2)cc1` (stereo not drawn), the inhibition was -3.07%.

Take `CCc1cccc(C)c1NC(=O)COC(=O)CC1CCCC1`: the inhibition is -13.9%.

In the case of `CCn1nc(C)c(CN2CCN(Cc3ccc(OC)c(C)c3C)C(CCO)C2)c1C` (stereo not drawn), the inhibition was -7.65%.

Consider `N#CCCCn1c(O)c(N=NC(=O)C(O)c2ccccc2)c2ccccc21` (stereo not drawn), for which the inhibition was 38.5% (active).

The record behind these values is PubChem BioAssay AID485344 (National Center for Advancing Translational Sciences (NCATS), 2010).
